# Experimental data published in the supplement of paper PMC6555819.
# Tested on: VDR:RXRa (NR concentration 270 nM, RXRa partner concentration 90 nM)
# Experiment: PBM binding z-score (relative to random genomic background probes); higher = stronger binding; sequences stand for … in GC…GCGATTGACAGCGTAGAATGAAGG
# Protocol: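 Protein-binding microarray (Agilent 4x180K custom design, double-stranded 60-nt probes: 5' GC cap, 34-nt variable region, 24-nt constant primer region; full probe sequence given). Purified or IVT nuclear receptor:RXRα heterodimers (3:1 NR:RXRα, mostly 270:90 nM) or homodimers were incubated for 1 h in PBS with 2% milk and no ligand, then detected with Alexa488 antibodies. Fluorescence from o1-orientation probes (~5 replicates averaged) was converted to z-scores against 500 random hg19 background probes. Variable regions are seed direct-repeat (DR0–DR5) sites, all their single-nucleotide variants and half-site ablations.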
row,Sequence,PBM binding z-score
1,ATTAGCAGGCCAAGTTTGGGTCACTCAAACAAAG,0.833
2,CCTAGTTGGTCTGGAGGTCACACACCGGATATGA,4.03
3,CGTCCAAGGTCAGAGAGGTCAGGGAATGCCGAGT,7.31
4,ACGAGTTGGTCAGCTGAGGTCACACACAATTCGG,4.62
5,ATACCAAGGTGATCGTGAGGTCGTTGCTACTAAC,3.4
6,CCTCGGAGGACAGAGGGTCAGAGCTGTCCGCTTT,0.544
7,AGTCAAAGTTCAGGACGAGGTAACGTAGAGCACG,2.91
8,ACTAGTTGGTCAGCGGAGGTCACACACAATTCGG,3.98
9,CCAGACCGGTGAGAAGGTAACTCAGCCTCGATTA,-0.163
10,AGGCAAAGTTCACTAGGTAACGTAAGATTCAGCT,3.88
11,GCTAGTAGGCCATTTGGGTCACTCAATGACGGGC,0.995
12,TCTCGGAGGACCCGAAGGTCAGAGCTTTCCAGAG,0.636
13,CCTAGCAGGGCAATCTGGGTCACTCAAGGCTTGA,1.08
14,CCGTACGGGTCACTCCAGGTTATAGCATCGGAGT,4.39
15,TCGAGTAGGTTACCAATGGGGCATTTAGCTTTCT,0.185
16,GCATATCGGTAATACAAGGTGAAAGTCCGATTGT,0.0318
17,TCATATAGGTAAAGCTGAAAGTCGAACGATATGA,0.186
18,CATCCTAGGTCAGGGCCAGTATAGGAGGAACGTT,0.731
19,GTACCAAGGTGGATAGGTCGTTGATGAGTAGGCG,-0.168
20,CGTCCAAGGTCAGCAGGGCAGTGAAAGCGACGTG,2.87

row,Sequence,PBM binding z-score
1,TTACCAAGGTGAGCTGAGGTCGTTAATCCAACTC,3.68
2,CCAGACAGGTGAAAGCTAACTCAGTCTGGTACGC,-0.274
3,CTCGAAAGGACGTGCTCAGGTGAGTATACCAAAC,-0.251
4,TAGCCTAGCTCATTGGGCCAGTATAGTACGCATC,-0.69
5,CCGACTGGGGCATAAGGTTACCGTAAGCCAGCCC,0.108
6,CCTATTAGTTGACCATAAGGGTAACCGAAGCTCG,0.776
7,TCTTGTAGATCGACAGGAGGTTAAGAAAGATCGA,0.501
8,ATACCAAGGTGATCGTGAGGTCGTTGGTACTAAC,3.09
9,TCTATTAGTTGAAGGGCTACCGACGAGTCCGTTT,0.745
10,TTTTGTAGATCAACAGGAGGTTAAGAAAGATCGA,0.859
11,CGAACGAGGGCCTGAGTTGATAGCAAATGCCGAT,-0.469
12,CGTCAAAGTACAAGGTAACGTAACAGAAAGCAGC,0.215
13,ACTTACGGGTCAACGAGGTTATGGCACGCGTATA,7.66
14,TCTCGGAGGACCCGAAAGGTCAGAGCTCGACATC,2.45
15,TCTAGTTAGTCACGGAGGTCACACACGACGGGTA,4.24
16,CCTACTGGGCAACGAAAGGTCATTGATTCAGTGA,3.7
17,AATACAGGGGCATCGTAGGCCAGAGTACGCACAG,0.784
18,CCTTACGGATCACGAGGTTATAGCACGACGAGCG,1.05
19,CGAACGAGAGCATGAGTTGATAGCAAATGCCGAT,-0.244
20,TCTCGGAGGACACGAAAGTTCAGAGCTCGACATC,2.25
